Compound activity (PubChem)
D1 ag – agonists of human D1 dopamine receptor. P21728. HEK293 T-REx D1 cells, calcium flux, agonist mode. activation, % at 2 µM. 360,000 compounds, 1% hits; also: 0% is about no effect
Target sequence (P21728 whole entry, looked up): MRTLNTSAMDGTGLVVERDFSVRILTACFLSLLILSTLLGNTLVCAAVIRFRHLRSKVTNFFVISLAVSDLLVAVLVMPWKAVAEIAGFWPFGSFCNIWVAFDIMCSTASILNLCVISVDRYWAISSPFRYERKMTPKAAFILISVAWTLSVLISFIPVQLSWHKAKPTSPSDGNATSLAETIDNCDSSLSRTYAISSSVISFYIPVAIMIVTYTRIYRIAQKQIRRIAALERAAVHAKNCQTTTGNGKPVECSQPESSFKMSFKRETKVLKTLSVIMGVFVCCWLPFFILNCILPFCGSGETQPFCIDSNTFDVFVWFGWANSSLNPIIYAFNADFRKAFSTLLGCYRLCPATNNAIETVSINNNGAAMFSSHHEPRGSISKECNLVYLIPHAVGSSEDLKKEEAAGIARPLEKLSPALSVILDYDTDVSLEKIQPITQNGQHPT
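Tetracycline-induced HEK293 TREx D1 cells, force-coupled to calcium signalling, were dye-loaded with a no-wash calcium kit. Compound was pin-added after a 10 s baseline. Fluorescence was read kinetically at 1 cycle/s for 180 s, with calcium rises flagged as agonism.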
TRHR agonist – activates the human TRH receptor; AID 493084; 360,000 compounds, 0.18% hits; TRHR cells, calcium flux fluo-8, FDSS agonist mode; activation, % at 2 µM; also: 0% is about no effect
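Agonist-mode FDSS calcium read (Ex 480/Em 530, 1 s cycles) in 1536-well TRHR cells with fluo-8 dye, after 10-cycle baseline and 23 nL compound addition; TRH at EC20 (10 nM final) added afterwards for the enhancer phase.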
Epigenetic reg – regulators of epigenetic silencing causing reporter derepression in mouse cells | 280,000 compounds, 0.2% hits | murine LDR cells, GFP reporter derepression, 30 h | Potency, µM (highest dose often 53.9 µM), inactives show at the highest dose GFP activation, actives largely listed as activators | AID 1865; active = well fitted activation curve with a large enough effect; also: potency is read from the fitted curve at half-maximal effect; % of control where 0% means no effect; nearly all actives have a fitted effect of over 60% in size
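Readout is the number of GFP-expressing murine LDR cells, counted by cytometry following washing. Cells were treated with compound for 30 h at 37 C; the stably integrated CMV-GFP locus is normally silent.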
D1 PAM – potentiators of human D1 dopamine receptor. potentiation, % at 10 µM. HEK293 TREx D1 cells, calcium flux, dopamine EC20 potentiation. 360,000 compounds, 0.036% hits; in the data active = potentiation above about 30%; also: 0% is about no effect
D1 antag – antagonists of human D1 dopamine receptor | P21728 | HEK293 TREx D1 cells, calcium flux, dopamine EC80; hits give low values | activity change, negative = inhibition, % at 10 µM | 360,000 compounds, 3.2% hits | AID 504652; in the data active = activity change below about -30%; also: % is scaled to controls: 0 for no effect and ±100 for the full control effect
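Calcium flux readout: force-coupled, inducible Hek293 Trex D1 line, cells induced overnight at 30 C with tetracycline, dye-loaded 30–90 min at RT. Antagonism scored against EC80 dopamine challenge given 180 s after compound.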
TRHR enhancer – TRH receptor (human) allosteric enhancement; P34981; TRHR cells, fluo-8 calcium fluorescence, EC20 TRH enhancement; enhancement, % at 2 µM; 360,000 compounds, 0.66% hits; AID 493056; in the data active = enhancement above about 30%; also: 0% is about no effect
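TRHR-expressing cells loaded with fluo-8 calcium dye were read kinetically (ex 480/em 530) during compound addition, then stimulated with an EC20 of TRH (10 nM final). Enhancement of the Gq-mediated intracellular calcium response was scored.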
Active calls of the source: *; ? = inconclusive; · = not tested or not shown; ! = not active in a repeat; [ ] = dose if it differs, or a comment. The list is not random: actives were taken first. Their share in the collection is about 4.6%. Rule as the data show it, unless noted: active = activation above about 30%; inactive = the rest.

SMILES	D1 ag	TRHR agonist	Epigenetic reg	D1 PAM	D1 antag	TRHR enhancer
Cc1nc2ccn(Cc3cccs3)c(=O)c2cc1C(=O)N1CCN(c2ccccc2)CC1	2	0	0%	-3	9	4
CCOC(=O)c1c(NC(=O)c2ccc(S(=O)(=O)N(C)C3CCCCC3)cc2)sc2c1CCN(C(C)C)C2	56*	32*	?	-1	19	0
Cc1ccc(NC(=O)N2CCN3CCCCC3C2)cc1C (centres undefined)	-1	0	-2%	-2	-36*	0
CC(OC(=O)C1CCN(c2ccc(C(F)(F)F)cn2)CC1)C(=O)c1ccccc1 (centres undefined)	21	-1	·	-5	-32*	6
C/C(=N/NC(=O)c1ccco1)c1cccc(NC(=O)c2ccc(C)o2)c1	-1	0	0%	13	8	6
O=C(N/N=C/c1ccco1)c1cc(-c2cccc3ccccc23)n[nH]1	-2	0	0%	2	14	36*
COc1cc2c(cc1OC)C(COc1ccc3c(C)cc(=O)oc3c1)N(C(=O)c1ccccc1F)CC2 (centres undefined)	4	1	10%	0	-10	1
CCn1cc2nc(SCC(=O)Nc3ccc(C)cc3)n(Cc3ccc(C)cc3)c(=O)c2n1	6	1	11%	-3	12	1
C/C(Cn1cnc([N+](=O)[O-])n1)=N/NC(=O)COc1c(Cl)cc(Cl)cc1Cl	0	0	-2%	-9	-30*	0
CN1CCN(c2ccc(NC(=O)CSc3ccccc3)cc2F)CC1	6	0	1%	-17	-53*	-5
Cc1sc2ncnc(Sc3ccccc3C(=O)O)c2c1C	5	0	-1%	1	-7	35*
CC(=O)Cn1cnc2sc(-c3ccccc3)cc2c1=O	1	1	1%	-3	-36*	-2
CCOc1ccc(C2CC(=O)Nc3c2c(=O)[nH]c2ncnn32)cc1 (centres undefined)	-1	0	1%	0	4	-4
CCOc1ccccc1-c1nc(C(N)=O)c2c(n1)n(-c1ccc3c(c1)OCO3)c(=O)n2C	3	0	8%	-1	-3	-1
O=C(O)c1cc2cc(F)ccc2[nH]1	44*!	0	-3%	0	4	3
COc1ccc(CCn2c(N)cc(=O)[nH]c2=O)cc1OC	1	0	0%	-7	-48*	7
Cn1nc(-c2ccccc2F)c2cc(C(=O)N3CCN(c4ccccc4F)CC3)sc21	9	1	-1%	-1	-16	-9
Cc1noc2ncnc(NCCc3ccccc3)c12	23	2	-1%	-2	-23	-12
CCc1ccc2nc(N=C(N)N)nc(C)c2c1	3	3	3%	0	-16	3
Cc1ccc(NC(=O)C2CCN(S(=O)(=O)c3ccc4c(c3)CCCN4C(=O)C3CCC3)CC2)cc1	1	-1	0%	-7	-48*	-4
CC(=O)c1ccc(NC(=O)N2CCN(c3cccc(Cl)c3)CC2)cc1	20	-2	1%	-8	-51*	3
COC(=O)c1ccc(NC(=O)N2CCC(CN3CCc4ccccc4C3)CC2)cc1	24	0	-1%	-1	-8	3
O=[S+]([O-])(c1cc2ccccc2o1)N1CCN([S+](=O)([O-])c2c(F)cccc2F)CC1	2	1	·	4	15	-2
COCCCNCCOc1ccccc1-c1ccccc1	14	0	-1%	-9	-44*	-1
CN1CCc2cccc3c2[C@H]1Cc1ccc(O)c(O)c1-3	43*!	3	0%	-7	-90*	-7
SMILES	D1 ag	TRHR agonist	Epigenetic reg	D1 PAM	D1 antag	TRHR enhancer
O=C(CNc1ccc2ccccc2c1)N/N=C/c1ccc(OC(=O)/C=C/c2ccco2)cc1	1	0	-1%	-5	11	3
CN(C)CC/C=C1\c2ccccc2Sc2ccc(Cl)cc21	22	1	1%	-3	-82*	-1
O=C(c1cccc2ccccc12)C1CCCN(C(=O)CCN2CCCO2)C1 (centres undefined)	6	-1	3%	-8	-8	38*
O=C(Nc1cccc(-n2cnnn2)c1)c1ccc(C(F)(F)F)cc1	4	1	·	-4	-32*	8
NS(=O)(=O)c1ccc(NC(=S)N2CCN(c3ccccc3Cl)CC2)cc1	5	1	-2%	-8	-40*	22
Cc1cccc(NC(=O)c2ccc3snnc3c2)c1	-2	-1	-2%	-1	4	4
C=C(C)C(O)/C=C/CCCCCCC (centres undefined)	·	·	0%[10.1 µM]	·	·	·
COc1ccc(NC(=O)CSc2nnnn2C)c([N+](=O)[O-])c1	-1	0	-1%	-3	2	-1
Cc1ccc(S(=O)(=O)c2nnn(-c3ccc(F)c(Cl)c3)c2N)cc1	76*	5	-1%	2	-23	10
Cc1ccc(NC(=O)c2ccc(-c3cccc(Cl)c3C)o2)cc1	12	2	-2%	0	-5	36*
COc1ccc(CCNC(=O)C(=O)NCC2OCCN2S(=O)(=O)c2ccc(Cl)cc2)cc1 (centres undefined)	9	0	·	-11	-24	2
CCn1c(=O)cc(OCC(=O)N(C)c2cc(Cl)ccc2C)c2ccccc21	4	0	-1%	0	-7	13
CO[C@H]1C[C@@H]2CC[C@@H](C)[C@@](O)(O2)C(=O)C(=O)N2CCCC[C@H]2C(=O)OC([C@H](C)C[C@@H]2CC[C@@H](O)[C@H](OC)C2)CC(=O)[C@H](C)/C=C(\C)[C@@H](O)[C@@H](OC)C(=O)[C@H](C)C[C@H](C)/C=C/C=C/C=C/1C (some centres undefined)	·	·	1%	·	·	·
CCC(C(=O)Nc1ccc(C(=O)OC)cc1)n1nc(-c2ccc(C)cc2)c2c(c1=O)CCCC2 (centres undefined)	2	0	14%	-2	7	6
O=C(CCn1c(=O)[nH]c2ccsc2c1=O)N1CCN(c2ccc([N+](=O)[O-])cc2)CC1	4	0	·	5	-2	36*
COc1ccc(S(=O)(=O)N(CC(=O)Nc2ccccc2Br)Cc2ccccc2)cc1	44*	2	-2%	0	15	1
CCN(Cc1nc(-c2ccc(OC)c(OC)c2)no1)C(=O)c1ccc2c(c1)OCO2	5	0	·	0	-2	-3
OCCNCC(O)CN1c2ccccc2Sc2ccccc21 (centres undefined)	7	2	·	-11	-31*	-3
CCOc1ccc(S(=O)(=O)N2CCN(c3cccc(C(F)(F)F)c3)CC2)cc1OCC	4	1	-1%	-1	-10	2
O=C1CC(NNC(=O)c2ccc(Br)cc2)C(=O)N1 (centres undefined)	3	1	9%	-4	-19	-5
Cc1cc(C)cc(Nc2c3c(nc4ncnn24)CCC3)c1	0	-1	4%	-2	3	-3
COc1ccc(N=Nc2nc3cc(Br)c(Br)cc3n2C)c(OC)c1	88*	55*	0%	-5	-12	-2
